test system: Vero E6 infected with SARS-CoV-2; experiment: SARS-CoV-2 infection rate relative to infected DMSO; higher = more infection, active = 60 or less; conditions: 24 h

SMILES | SARS-CoV-2 infection rate
N[C@@H](C(=O)N[C@@H]1C(=O)N2C(C(=O)O)=C(Cl)CS[C@H]12)c1ccccc1 [cefaclor] (10 µM) | 104% (inactive)
CC(C)n1nc(C#Cc2ccccc2)c2c(N)ncnc21 (10 µM) | 69.5% (inactive)
COc1ccc2c3c1O[C@H]1C[C@@H](O)C=C[C@@]31CCN(C)C2 [galantamine] (10 µM) | 102% (inactive)
Cn1ncc(Cl)c1-c1cc(C(=O)N[C@H](CN)Cc2cccc(F)c2)sc1Cl (10 µM) | 107% (inactive)
CNC(=O)N(C)N=O [nitrosodimethylurea] (10 µM) | 106% (inactive)
CCc1c2c(nc3ccc(O)cc13)-c1cc3c(c(=O)n1C2)COC(=O)[C@]3(O)CC (0.833333 µM) | 116% (inactive)
CCCCOC(=O)c1ccc(N)cc1 [butamben] (10 µM) | 108% (inactive)
C[C@@]1(CO)[C@H](O)CC[C@@]2(C)[C@H]1CC[C@H]1C[C@@H]3C[C@@]12CC[C@]3(O)CO [aphidicolin] (0.833333 µM) | 106% (inactive)
COc1c(Nc2ccc(S(C)(=O)=O)nc2C)ncnc1OC1CCN(C(=O)OC(C)C)CC1 (10 µM) | 100% (inactive)
COC(=O)N/N=C/c1c[n+]([O-])c2ccccc2[n+]1[O-] [carbadox] (10 µM) | 85% (inactive)
CCc1c(C(=O)NCCc2ccc(N3CCCCC3)cc2)[nH]c2ccc(Cl)cc12 (10 µM) | 124% (inactive)
CCN(CC)CCOC(=O)C(c1ccccc1)c1ccccc1 [adiphenine] (10 µM) | 110% (inactive)
CC[C@H]1[C@@H](O)[C@@H]2[C@H](CC[C@]3(C)[C@@H]([C@H](C)CCOS(=O)(=O)O)CC[C@@H]23)[C@@]2(C)CC[C@@H](O)C[C@@H]12 (10 µM) | 106% (inactive)
CCN(CC)CC(=O)Nc1c(C)cccc1C [lidocaine] (10 µM) | 100% (inactive)
OC[C@H]1OC(O)[C@H](O)[C@@H](O)[C@@H]1O (stereo not given in full) [dextrose] (10 µM) | 110% (inactive)
O=C(c1ccc(F)cc1)N1CCC[C@H](c2nc(-c3ccc(F)cc3)no2)C1 (10 µM) | 93.5% (inactive)
O=[N+]([O-])c1cn2c(n1)OC[C@@H](OCc1ccc(OC(F)(F)F)cc1)C2 [pretomanid] (10 µM) | 112% (inactive)
C[C@H](O)[C@H](O)[C@H]1CNc2nc(N)[nH]c(=O)c2N1 [sapropterin] (10 µM) | 95.5% (inactive)
NC1CCN(c2c(F)cc3c(=O)c(C(=O)O)cn(C4CC4)c3c2Cl)C1 (stereo not given) [clinafloxacin] (10 µM) | 112% (inactive)
CC(C)NCC(O)COc1cccc2ccccc12 (stereo not given) [propranolol] (10 µM) | 103% (inactive)

SMILES | SARS-CoV-2 infection rate
N.N.[Cl][Pt][Cl] [cisplatin] (10 µM) | 111% (inactive)
O=C(/C=C/c1ccc(O)c(O)c1)O[C@@H]1C[C@](O)(C(=O)O)C[C@@H](O)[C@H]1O [chlorogenic-acid] (10 µM) | 112% (inactive)
Cc1cc(-c2cc(OC(=O)c3ccccc3)ccc2Cl)cc2nnc(Nc3ccc(OCCN4CCCC4)cc3)nc12 (10 µM) | 114% (inactive)
O=Nc1c(-c2c(O)[nH]c3cc(Br)ccc23)[nH]c2ccccc12 [GSK-3-inhibitor-IX] (0.833333 µM) | 67% (inactive)
Cc1c(I)c(=O)n(-c2ccccc2)n1C [iodoantipyrine] (10 µM) | 118% (inactive)
COc1cc2nc(N3CCCN(C)CC3)nc(NC3CCN(Cc4ccccc4)CC3)c2cc1OC (0.833333 µM) | 73.5% (inactive)
O=C(O)C1=CO[C@@H](O[C@@H]2O[C@H](CO)[C@@H](O)[C@H](O)[C@H]2O)[C@@H]2C(CO)=CC[C@H]12 [Geniposidic acid] (10 µM) | 114% (inactive)
NC1CCN(c2cccc(Cl)n2)CC1 (10 µM) | 108% (inactive)
C=CC(=O)N1CCC[C@@H](n2nc(-c3ccc(Oc4ccccc4)cc3)c3c(N)ncnc32)C1 [ibrutinib] (10 µM) | 109% (inactive)
CN(C)CC/C=C1/c2ccccc2Sc2ccc(Cl)cc21 [chlorprothixene] (10 µM) | 68.5% (inactive)
CCN(CC)C(=S)S [ditiocarb-sodium-trihydrate] (10 µM) | 11% (active)
CN1CCOC(c2ccccc2)c2ccccc2C1 (stereo not given) [nefopam] (10 µM) | 108% (inactive)
CC(=O)N1CCN(CCOc2ccc(C3CCN(C4=Nn5c(nnc5C(F)(F)F)CC4)CC3)cc2)CC1 (0.833333 µM) | 98.5% (inactive)
COc1cc(C#N)ccc1S(=O)(=O)Nc1ccc2c(c1)cc(C)c(=O)n2C (10 µM) | 102% (inactive)
C[C@@H]1CN(CC(=O)Nc2ccc3c(c2)Cc2cccc(-c4cc(=O)cc(N5CCOCC5)o4)c2S3)C[C@H](C)O1 (10 µM) | 60% (active)
NC(N)=Nc1nc(CSCC/C(N)=N/S(N)(=O)=O)cs1 [Famotidine] (10 µM) | 106% (inactive)
C[C@@H](NC(=O)[C@@H](N)Cc1ccc(O)cc1)C(=O)NCC(=O)N(C)[C@@H](Cc1ccccc1)C(=O)N[C@H](CO)CC[S+](C)[O-] (stereo not given in full) (10 µM) | 112% (inactive)
CN(C)CCOC(=O)C(c1ccccc1)C1(O)CCCC1 (stereo not given) [cyclopentolate] (10 µM) | 93% (inactive)
CC1(COc2ccc3c(c2)ncn3-c2ccc3cccc(N4CCC(N)CC4)c3n2)COC1 [crenolanib] (0.833333 µM) | 99.5% (inactive)
Cn1nnc2c(C(N)=O)ncn2c1=O [temozolomide] (10 µM) | 114% (inactive)

— the supplement of paper PMC13380429
